Only some compounds are listed: those with a hit (about 7.7% of all), similar ones and a draw of the others.
TbPYK inhibitor: qHTS of Trypanosoma Brucei Inhibitors; TbPYK enzyme, Kinase-Glo Plus ATP luminescence, 45 min; AID 624173, 2012; pyruvate kinase (Trypanosoma brucei), Q57TT1; actives 0.12% (n = 410,000); Potency, µM (highest dose often 76.8 µM), inactives show at the top dose activity, negative = inhibition, usual class: inhibitors; also: potency is read from the fitted curve at half-maximal effect; nearly all actives have a fitted effect of over 50% in size
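Readout: single end-point luminescence (Kinase-Glo Plus, 10 min). Reaction conditions were TbPYK/substrate plus 130 uM ADP, 45 min at RT, pH 7.2 TEA buffer. No-enzyme wells served as controls, and data were normalized before concentration-response fitting.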
FMDV inh: High Throughput Screening for Foot and Mouth Disease Virus Antivirals; FMDV antiviral cell-based qHTS; Potency, µM (titrated, usually from 57.9 µM), for inactives: at the highest dose activity change, negative = inhibition, most hits filed as inhibitors; actives 1.2% (n = 410,000); AID 1159524, 2015; calls by dose curve; tested in HEK293T cells; also: read-out not given here; potency is read from the fitted curve at half-maximal effect; nearly all actives have a fitted effect of over 45% in size
FBPA Giardia inh: qHTS Assay for Inhibitors of Fructose-1,6-bisphosphate Aldolase from Giardia Lamblia; A8B2U2; purified Giardia FBPA; AID 2451, 2010; Potency, µM (top dose mostly 59.6 µM), inactives show at the top dose activity, negative = inhibition, hits mostly inhibitors; actives 0.71% (n = 290,000); also: potency is read from the fitted curve at half-maximal effect; nearly all actives have a fitted effect of over 55% in size
Target sequence (A8B2U2 whole entry, looked up): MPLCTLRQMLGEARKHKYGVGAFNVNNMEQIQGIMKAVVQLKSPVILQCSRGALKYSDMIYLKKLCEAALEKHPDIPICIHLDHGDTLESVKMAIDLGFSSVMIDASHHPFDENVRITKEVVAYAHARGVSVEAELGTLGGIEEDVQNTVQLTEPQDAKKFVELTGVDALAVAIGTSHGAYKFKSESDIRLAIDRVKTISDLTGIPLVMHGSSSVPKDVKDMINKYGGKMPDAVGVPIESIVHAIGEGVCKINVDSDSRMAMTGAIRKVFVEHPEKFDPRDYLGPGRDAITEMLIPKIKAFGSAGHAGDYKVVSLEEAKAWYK
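40 nM FBPA preincubated 10 min at RT with compound (up to 57.5 uM final), then substrate plus GAPDH/TPI/NAD/arsenate coupling and diaphorase/resazurin added. Fluorescence read after 20 min at RT, 525/598 nm.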
RE007 growth inh: qHTS Assay for Inhibitors of the HIV-1 protein Vpr; S. pombe RE007 Vpr strain, BacTiter-Glo ATP luminescence, 24 h; Potency, µM (highest dose often 92.2 µM), without a hit: at the top dose activity change, negative = less growth, usual class: inhibitors; actives 0.21% (n = 360,000); AID 651644, 2012; active = well fitted falling curve with a large enough effect; inconclusive = small, poorly fitted or top-dose-only effect; inactive = no such curve, though single readings can be large or run the other way; also: potency is read from the fitted curve at half-maximal effect; nearly all actives have a fitted effect of over 50% in size
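Fission yeast RE007 carrying one integrated HIV-1 vpr copy, seeded at OD 0.01 in PMG+AL medium with 23 nL pinned compound. Grown 24 h at 30 degrees; viability read by BacTiter-Glo luminescence after 5 min.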
Sm TGR block: qHTS Assay for the Inhibitors of Schistosoma Mansoni Peroxiredoxins | purified TGR, DTNB reduction, TNB absorbance 405 nm | Schistosoma mansoni thioredoxin glutathione reductase (TGR), Q962Y6 | Potency, µM (top dose mostly 114 µM), inactives show at the highest dose activity change, negative = inhibition, actives largely listed as inhibitors | actives 3% (n = 360,000); also: potency is read from the fitted curve at half-maximal effect; nearly all actives have a fitted effect of over 60% in size
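Kinetic colorimetric format: TGR-catalysed, NADPH-driven DTNB reduction monitored via TNB absorbance. Enzyme dispensed at 20 nM; compound exposure 15 min at room temperature before reaction start.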
HCMV inh: qHTS Assay for inhibitors of the human cytomegalovirus (HCMV); HFF cells, HCMV-luciferase reporter, 72 h; hits give low values; activity change, negative = inhibition, % at 57.5 µM; actives 4.5% (n = 410,000); in the data active = activity change below about -60%; inconclusive = no clear call, values can overlap the other calls; inactive = above about -39%
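Compounds were evaluated in HFFs infected with an HCMV luciferase reporter virus (MOI 1 PFU/cell). Luciferase in lysates collected 72 h post infection served as the replication measure.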
An asterisk follows results filed as active; u = inconclusive; x = no result shown; + = active, no number; [ ] = dose if it differs, or a comment. Unless noted, calls follow the shape of the dose curve; as a rule, active = well fitted curve in the direction sought with a large enough effect; inconclusive = small, poorly fitted or top-dose-only effect, or another doubt; inactive = no such curve, though single readings can be large; an effect the other way counts as inactive or inconclusive. % is scaled to controls: 0 for no effect and ±100 for the full control effect.

SMILES	TbPYK inhibitor	FMDV inh	FBPA Giardia inh	RE007 growth inh	Sm TGR block	HCMV inh
CNC(=S)N/N=C1\C(=O)c2cccc3cccc1c23	0%	3%	-1%	-12%	-3%	-106*
CC1(Cc2cc(Cl)ccc2C(F)(F)F)C(=O)Nc2ccc(-c3ccc(F)c(Cl)c3)cc21 (configuration not stated)	4%	0%	x	4%	x	-63*
COc1ccc(NC(=O)c2c(NCc3cccc(F)c3)sc3c2CCC3)c(OC)c1	-12%	3%	x	x	-32%	-29
CC(C)=CCC/C(C)=C/CNC(=O)C[C@H]1C[C@H](C(=O)N(C(C)C)C(C)C)[C@@]2(C)c3[nH]c4ccc(Cl)cc4c3CCN2C1=O	1%	u	x	-23%	x	7
COc1ccc(OC)c([C@@H](O)[C@H](C)N)c1	x	-8%	x	x	x	x
CCOc1ccc(C(C)NC(=S)NC2CCCCC2)cc1OCC (configuration not stated)	-1%	-3%	-1%	6%	3%	-20
Nc1ncc(S(=O)(=O)NCc2ccc(Cl)cc2)cn1	-2%	2%	x	x	-1%	-24
CCOc1ccc(C(=O)NC(=S)Nc2ccccc2N2CCC(C)CC2)cc1[N+](=O)[O-]	10%	u	3%	2%	8%	-97*
CCCCn1c(SCC(=O)Nc2cc(C(F)(F)F)cc(C(F)(F)F)c2)nnc1C(CC)N(C)C (configuration not stated)	-10%	u	0%	-6%	-3%	-88*
O=C(c1ccccc1F)N1C[C@@H]2[C@H](c3ccccc31)[C@H](CO)N2C(=O)c1ccccc1	x	x	x	x	x	-5
CCN(C(=O)C=Cc1ccco1)c1ccccc1	-7%	-10%	x	24%	x	2
NC(=O)c1ccc[n+]([C@H]2O[C@@H](COP(=O)([O-])OP(=O)(O)OC[C@H]3O[C@@H](n4cnc5c(N)ncnc54)[C@H](O)[C@@H]3O)[C@H](O)[C@@H]2O)c1	-9%	-14%	x	5µM*	u	x
O=c1[nH]c(/C=C/c2ccc(Cl)cc2Cl)c([N+](=O)[O-])c(=O)[nH]1	8%	-4%	12%	1%	72%	74
Cn1ccnc1Sc1ccccc1[N+](=O)[O-]	-1%	-14%	-8%	-1%	0%	-35
COc1cc(C=C2C(=O)NC(=O)NC2=O)ccc1OS(=O)(=O)c1ccccc1[N+](=O)[O-]	-26%	0%	-26%	-17%	2.8µM*	-22
Cc1sc2nc(-c3ccccn3)[nH]c(=O)c2c1-c1ccccc1	-14%	7%	u	u	9%	-61*
COc1ccc2nc3ccccc3nc2c1N	-16%	21%	-11%	u	u	79
CC(=O)c1cccc(NC(=O)Cn2c(-c3cncs3)nc3ccccc32)c1	0%	-13%	x	x	-2%	8
Cc1cc[n+](C(C)C(=O)c2ccc(Cl)cc2)cc1 (configuration not stated)	0%	-20%	-2%	-2%	-7%	-24
CNc1ncnc(Sc2ccc(Cl)cc2)c1[N+](=O)[O-]	-12%	u	3%	-8%	0.56µM*	-9
FC(F)Sc1ccc(-n2c(-c3ccc(Cl)cc3)c[n+]3c2CCC3)cc1	8%	-25%	4%	-10%	22%	-25
COc1cc(/C=C/C(=O)OCC(=O)N2CC3(C)CC2CC(C)(C)C3)ccc1O (configuration not stated)	-4%	u	-10%	19%	-25%	-73*
NC(=O)c1cc2c3ccccc3ccn2c1-c1ccccc1	-3%	29%	u	9%	-15%	-99*
COc1ccc(-c2cc(C(C)=O)c(C)n2CCC(=O)NCc2ccc(F)cc2)cc1	-1%[15.4 µM]	-7%	x	x	0%	u
C[C@@H]1C[C@H]2[C@@H]3CCC4=CC(=O)C=C[C@]4(C)[C@@]3(Cl)[C@@H](O)C[C@]2(C)[C@@]1(OC(=O)c1ccco1)C(=O)CCl	-4%	u	x	0%	-31%	-73*

Screening data (PubChem BioAssay)
